# Test results published in PubChem BioAssay (NCI).
# The panel holds about 79,000 compounds, 15% with a hit somewhere; the sample as a whole holds those more often. A number with no mark means an inactive call. The source made the active and inactive calls. Cut-off read from the data, not from the text of the source: active = growth inhibition above about 70%; inactive = the rest. Where a SMILES comes first, the peptide text is derived from it. [ ]: non-standard residue; d: D form. The star is where a group is joined. ξ: configuration not given here. ξL = CC(C)CC(N)C(=O)O; ClAc = O=C(CCl)*
# Experiment: NCI Yeast Anticancer Drug Screen. Data for the rad50 strain (AID 155);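 note: 0% = growth of vehicle-only cultures of the same strain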
# Conditions: S. cerevisiae rad50 strain growth inhibition; at 50.0 µM; stronger effect = higher value
# Protocol: Growth inhibition of yeast strains with defined genetic alterations is measured as a screen for potential anti-cancer activity. Selected strains with alterations in DNA damage repair or cell cycle control were exposed to compounds and growth inhibition was measured relative to vehicle treated controls. The strain used in this assay is rad50
row,Structure (SMILES),growth inhibition
1,Cc1cccc(C)c1NC(=S)N(C)C,-8.8%
2,CCOc1cc2c(cc1O)/C(=N/NS(=O)(=O)c1ccc(C)cc1)C[C@@H]1[C@@H]2CC[C@]2(C)[C@@H](O)CC[C@@H]12,33.9%
3,C/C(=C\COc1cc(O)c2c(c1)C(=O)c1cc(C)cc(O)c1C2=O)CCC1OC1(C)C (stereo not given),16.7%
4,Cc1c(Cl)cccc1NCN1C(=O)c2ccccc2C1=O,9.65%
5,COc1ccc(-c2cc(=O)c3c(ccc4ccccc43)o2)cc1,21.6%
6,CCCCCCC(=O)CCCCCCCCCCCCC(=O)OC,2.3%
7,Clc1ccc(C=NCCN=Cc2ccc(Cl)c(Cl)c2)cc1Cl,-14.5%
8,C=CCn1c2c(c3ccccc3c1=O)C(=O)c1ccccc1-2,43.9%
9,COc1ccc(C(=O)CC2CCCC(CC(=O)c3ccc(OC)cc3)N2C)cc1 (stereo not given),5.4%
10,CNC(=O)c1cccnc1,-5.35%
11,COc1cccc(CNc2ccc(SC)cc2)c1OC,10.2%
12,O=C(CC(CC(=O)c1ccccc1)c1ccco1)c1ccccc1,2.6%
13,CC1OC(Oc2c(-c3cc(O)c(O)c(O)c3)oc3cc(O)cc(O)c3c2=O)C(O)C(O)C1O (stereo not given),-14.2%
14,Cc1cc(C)cc(NC(=O)c2ccccc2N)c1,-5.15%
15,OCc1ccccn1,-10.7%
16,O=C(O)/C=C/C(=O)Nc1cc(Cl)c(Cl)cc1Cl,-11.3%
17,CC(=O)C1=C(C)N2C(=NC3=C(CCc4ccccc43)C2c2cccc(Br)c2)S1 (stereo not given),12.4%
18,COc1ccc(C(C(N)=O)N2CCCC2)cc1 (stereo not given),1%
19,O=C1c2ccccc2C(=O)N1/N=C/c1cc(Br)ccc1O,22.2%
20,O=C(CCc1ccc(O)c(O)c1)c1ccc(O)c(O)c1O,2.05%

row,Structure (SMILES),growth inhibition
1,C[N+](C)(CCNC(=O)c1cccc2cc3ccccc3nc12)Cc1ccc([N+](=O)[O-])s1,-13.4%
2,Cn1/c(=N\N=C\C(=O)O)sc2ccccc21,-6.1%
3,CC(=O)C(C(C)=O)c1ccccc1,-5.15%
4,O=[N+]([O-])c1cccc(C=Nc2cccc(C(F)(F)F)c2)c1,6.95%
5,CC(O)Cn1cnc2c1c(=O)n(C)c(=O)n2C (stereo not given),-40.1%
6,Cc1ccc(-c2noc(CC(=O)c3ccc([N+](=O)[O-])cc3)n2)cc1,14.4%
7,COc1ccc(C(CCl)(CCl)c2ccc(OC)c(N)c2)cc1N,12.3%
8,CC(C)CC(NC(=O)CCl)C(=O)NCC(=O)O (stereo not given) (ClAc-[ξL]-Gly-OH),8.05%
9,CCO/C=N\C1=C(C#N)SC2=N/C(=C\c3ccc(OC)cc3)C(=O)N21,-7.4%
10,COc1ccc(/C=N/N2C(=O)c3ccccc3C2=O)cc1OC,21%
11,O=C1C=CC=C/C1=C1\N=C(c2ccccc2OCC(=O)c2ccc(Br)cc2)SS1,10.1%
12,Cn1c2c(c3ccccc3c1=O)C(=O)c1ccccc1-2,43%
13,Nc1ccccc1SC1CC(=O)N(c2cccc3ccccc23)C1=O (stereo not given),-19.6%
14,COc1ccc2c(c1C)CN1CCc3cc4c(cc3C1=C2)OCO4,23.1%
15,Cc1ccc2c(sc(-c3ccc4c(c3)sc(-c3ccc5c(c3)sc(-c3ccc(N(C)C)cc3)[n+]5C)[n+]4C)[n+]2C)c1S(=O)(=O)O (tested in a mixture with another compound),27.7%
16,C(=N\N=C\c1c[nH]c2ccccc12)/c1c[nH]c2ccccc12,-21.6%
17,CCOC(=O)COc1cc(-c2ccccc2)nc2cc(F)ccc12,10.5%
18,N#C/C(=C/c1ccccc1Cl)C(N)=O,-12.2%
19,CC(=N\N=C\c1ccccn1)/C(C)=N/N=C/c1ccccn1,7.8%
20,O=C1c2cccnc2-c2nccc3ccnc1c23,75% (active)
